LmPK inhibitor – inhibitors of Leishmania mexicana pyruvate kinase. Q27686. purified LmPK, Kinase-Glo ATP luminescence, 1 h. Potency, µM (highest dose often 57.5 µM), without a hit: top-dose activity change, negative = inhibition, usual class: inhibitors. 290,000 tested, 0.37% active. AID 1721
Target sequence (Q27686 whole entry, looked up): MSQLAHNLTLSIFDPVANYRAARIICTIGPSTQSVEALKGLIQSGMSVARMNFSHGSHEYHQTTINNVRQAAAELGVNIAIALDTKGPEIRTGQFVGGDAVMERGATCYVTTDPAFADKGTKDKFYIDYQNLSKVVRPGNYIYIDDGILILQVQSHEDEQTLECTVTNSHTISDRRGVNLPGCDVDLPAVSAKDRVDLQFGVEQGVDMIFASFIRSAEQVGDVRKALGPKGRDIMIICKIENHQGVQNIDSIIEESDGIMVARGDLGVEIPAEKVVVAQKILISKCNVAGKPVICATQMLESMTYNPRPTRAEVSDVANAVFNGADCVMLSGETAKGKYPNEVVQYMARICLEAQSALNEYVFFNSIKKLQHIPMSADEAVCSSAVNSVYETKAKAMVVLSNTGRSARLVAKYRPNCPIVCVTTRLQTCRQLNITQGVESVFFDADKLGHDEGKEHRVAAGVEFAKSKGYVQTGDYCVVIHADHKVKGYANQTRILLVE
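0.1 nM LmPK, 0.5 mM PEP, 0.1 mM ADP; 50 mM imidazole pH 7.2, 7 mM MgCl2, 50 mM KCl; 1 h RT. Kinase-Glo luminescence readout, normalized to no-enzyme (full inhibition) and uninhibited wells.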
VACV Venus inh – inhibitors of vaccinia virus (Venus reporter). Vaccinia virus Venus reporter expression, fluorescence. Potency, µM (titrated, usually from 36.5 µM), without a hit: at the highest dose activity change, negative = inhibition, hits mostly inhibitors. 330,000 tested, 0.46% active. AID 720580; calls by dose curve; tested in A549 cells; further: nearly all actives have a fitted effect of over 30% in size
AMA1 RON2 block – AMA1-RON2 (P. falciparum) interaction inhibition. Potency, µM (top dose mostly 58.2 µM), for the others: top-dose activity change, negative = inhibition, hits mostly inhibitors. 360,000 tested, 0.2% active. AlphaScreen AMA1-biotinylated RON2 peptide binding;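 further: 0% = vehicle wells and -100% = peptide control; nearly all actives have a fitted effect of over 45% in size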
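AMA1 (3D7) with his tag at 25 nM final met compounds first, then biotinylated RON2 peptide at 25 nM; detection used donor plus acceptor beads, 10 µg/mL apiece, read by AlphaScreen after 30 min at room temperature.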
RE007 growth inh – less growth of the S. pombe RE007 Vpr strain. 360,000 tested, 0.21% active. S. pombe RE007 Vpr strain, BacTiter-Glo ATP luminescence, 24 h. Potency, µM (highest dose often 92.2 µM), inactives show top-dose activity change, negative = less growth, actives largely listed as inhibitors. AID 651644; active means well fitted falling curve with a large enough effect; inconclusive means small, poorly fitted or top-dose-only effect; inactive means no such curve, though single readings can be large or run the other way; further: nearly all actives have a fitted effect of over 50% in size
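Fission yeast strain RE007, carrying one chromosomally integrated HIV-1 vpr copy, was seeded at OD 0.01 in PMG+AL medium with 23 nL pinned compound. After 24 h at 30 °C and 99% humidity, viability was read by BacTiter-Glo luminescence.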
VACV mCherry inh – vaccinia inhibition (mCherry reporter); Vaccinia virus mCherry reporter infection, fluorescence; Potency, µM (top dose mostly 36.5 µM), for inactives: at the top dose activity change, negative = inhibition, hits mostly inhibitors; 310,000 tested, 0.63% active; calls by dose curve; tested in A549 cells; further: nearly all actives have a fitted effect of over 35% in size
Tb PYK inh – inhibitors of Trypanosoma brucei pyruvate kinase; Potency, µM (doses to about 76.8 µM), for inactives: at the highest dose activity, negative = inhibition, most hits filed as inhibitors; 410,000 tested, 0.12% active; Q57TT1; TbPYK enzyme, Kinase-Glo Plus ATP luminescence, 45 min; AID 624173; further: nearly all actives have a fitted effect of over 50% in size
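Enzyme and substrate buffer are dispensed first and compound is pin-transferred. ADP at 130 uM final then starts the reaction, which runs 45 min at room temperature. Detection reagent is added for 10 min before luminescence is imaged.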
The depositor's hits bear a star; i = inactive; ? = inconclusive; nt = no result given; [ ] = another dose, or the depositor's remark. Hits are enriched below; roughly 1.3% of the tested compounds scored in any of these assays. Unless noted, the call rests on the fitted dose curve; in most records, active means well fitted curve in the direction sought with a large enough effect; inconclusive means small, poorly fitted or top-dose-only effect, or another doubt; inactive means no such curve, though single readings can be large; an effect the other way counts as inactive or inconclusive. Unless noted, on the % scale 0 is the no-effect control and ±100 the full control effect; potency means the concentration at half of the fitted maximal effect.

SMILES	LmPK inhibitor	VACV Venus inh	AMA1 RON2 block	RE007 growth inh	VACV mCherry inh	Tb PYK inh
CN1CCCC(CNC(=O)c2cnn(-c3ncc4c(n3)-c3ccccc3CC4)c2C2CC2)C1 (centres undefined)	nt	-1.2%	nt	nt	-19.4%	nt
Cn1cc(CN(Cc2ccccn2)C[C@@H]2CCC(=O)N2)c(-c2ccccc2F)n1	-7.1%	nt	104.9%	2.1%	nt	-6.2%
COc1cc2c(cc1/C=C/C(=O)O)OC(C)C2 (centres undefined)	3.2%	-1.6%	-2.0%	12.0%	-6.3%	4.6%
Cc1cccc(/C=N\NC(=O)c2ccc(Cl)cc2)c1O	1.9%	?	-13.4%	0.0%	2.51µM*	-5.6%
COC(=O)c1ccc2c(c1O)C(=O)c1ccccc1C2=O	-1.1%	nt	-24.5%	4.47µM*	nt	1.9%
COc1cc(C=C2C(=O)C=CC2=O)ccc1O	nt	?	?	2µM*	?	3.55µM*
C=CCN(C(=O)Nc1ccc(Cl)cc1)C1CC(=O)N(c2ccc(OC)cc2)C1=O (centres undefined)	2.0%	nt	-0.3%	-7.8%	nt	1.5%
CCC(C)[C@H]1CNCCN1CCc1cc(C(F)(F)F)cc(C(F)(F)F)c1 (some centres undefined)	nt	15.8µM*	13.8%	8.4%	?	2.7%
O=C1/C(=C/c2ccco2)CCc2ccccc21	12.6µM*	-11.9%	-16.6%	?	i	?
COC(=O)c1cc(CNC(=O)c2ccncc2)cc(NC(=O)c2ccccc2Cl)c1	nt	-8.5%	nt	nt	-5.6%	nt
CCCN1CCN(CCCNC(=O)c2ccc3c(c2)sc2nc(-c4ccc(C)cc4)cn23)CC1	nt	?	nt	nt	7.08µM*	0.9%
CC(=O)Oc1cc(C(=O)OCC(=O)N2CCc3ccccc3C2)cc(OC(C)=O)c1OC(C)=O	nt	-9.6%	0.316µM*	19.0%	i	-17.1%
Cc1cc(C)nc(N/N=C/c2ccccc2)n1	-8.1%	nt	40.4%	-13.1%	nt	1.1%
OC[C@H]1O[C@@H](n2cnc3c2NC=NC[C@H]3O)C[C@@H]1O	nt	nt	nt	nt	nt	-15.8%
COc1cccc(CN2C(=O)NC(C)(C3CCN(Cc4cccc(O)c4)CC3)C2=O)c1OC (centres undefined)	nt	-22.3%	nt	nt	-2.8%	nt
S=c1[nH]nc(-c2ccc(Br)cc2)n1-c1ccc(Br)cc1	?	nt	132.2%	-4.1%	nt	?
NCCOc1ccccc1-c1ccccc1	0.6%	-3.7%	-4.3%	-14.5%	nt	-13.4%
Nc1ccc(Oc2ccccc2-c2ccccc2)cc1	nt	-19.2%	22.4µM*	-7.4%	-22.9%	3.0%
COc1ccc(NC(=O)Nc2cccnc2)cc1	-18.4%	2.5%	-11.4%	-16.0%	-0.2%	-4.0%
Cc1csc(CN(C)C(=O)c2sc3ncnc(NCC4CCCO4)c3c2C)n1 (centres undefined)	nt	-2.1%	nt	nt	i	nt
CSc1cccc(NC(=O)CN(C)S(=O)(=O)c2cnc[nH]2)c1	0.2%	-9.0%[7.34 µM]	5.01µM*	-0.7%	-11.6%[7.34 µM]	-5.5%
OC(c1ccc(Cl)cc1)c1ncc(-c2ccc(Oc3ccccc3)cc2)[nH]1 (centres undefined)	nt	?	9.2%	6.1%	10µM*	1.4%
Cc1ccc2nc(-c3ccc(C)o3)c(NC3CCCC3)n2c1	nt	-14.0%	nt	nt	-4.6%	nt
O=C(C[n+]1cccc2cccc(O)c21)c1ccccc1	nt	20.7%	nt	nt	-1.3%	nt
COc1ccc(OC)c(/C=N/N(C)c2ccccc2)c1	6.0%	-10.5%	-16.5%	-25.6%	nt	-17.1%
SMILES	LmPK inhibitor	VACV Venus inh	AMA1 RON2 block	RE007 growth inh	VACV mCherry inh	Tb PYK inh
CCC(=O)OC1CCC2C3CCc4cc(O)ccc4C3CCC12C (centres undefined)	nt	nt	nt	nt	nt	0.0%
Cc1cc(-c2ccnc(-n3ncc(C(=O)NCC4COCCO4)c3C3CC3)n2)c(C)s1 (centres undefined)	nt	-20.8%	nt	nt	-9.1%	nt
Cc1ccsc1C1Cc2c(C(=O)NCc3cccnc3)c(=O)cc(C)n2-c2ccccc2S1 (centres undefined)	nt	11.6%	nt	nt	-1.9%	nt
CC(=O)Nc1ccccc1-c1nc(CNC(=O)c2cc(C)ccc2C)c(C)o1	nt	12.0%	nt	nt	-5.0%	nt
Oc1ccc(/C=N/n2c3ccccc3c3ccccc32)cc1	6.6%	?	-8.0%	31.6µM*	nt	4.7%
CCN1C(=O)C(CC(=O)Nc2ccc(OC)cc2)N(CCCN2CCN(c3ccc(OC)cc3)CC2)C1=S (centres undefined)	8.6%	?	-6.6%	-4.0%	10µM*	-5.6%
Cc1cc(C)nc(Nc2nc3ccccc3o2)n1	6.6%	-10.7%[7.34 µM]	25.9%	-13.7%	-18.1%[7.34 µM]	2.0%
Cc1cccc(C(=O)n2c(=S)nc3ccccn32)c1	12.6µM*	?	-2.1%	?	-19.5%	-20.0%
COC(=O)[C@@H]1CCCN1Cc1ccc2c(c1)CN(Cc1coc3ccc(C)cc3c1=O)CCO2	nt	-10.3%	nt	nt	-14.9%	nt
CCOC(=O)c1nnn(-c2nonc2N)c1-c1ccc(Br)cc1	6.3%	nt	-4.0%	13.3%	nt	-0.1%
O=C(CCNc1ccc(F)cc1)c1ccco1	-5.5%	-27.8%	-3.4%	6.31µM*	nt	4.8%
COc1cccc(/C=N/NC(=O)c2c(C)nc3ccc(Cl)cn23)c1O	2.7%	?	-11.5%	0.5%	3.16µM*	4.5%
O=C(CCl)NCCNC(=O)c1cc(OCC(F)(F)F)ccc1OCC(F)(F)F	-2.0%	2µM*	6.9%	11.7%	2µM*	1.0%
Cc1onc(-c2ccccc2)c1C(=O)NCCN1Cc2ccccc2OC(c2ccsc2)C1 (centres undefined)	nt	-8.6%	nt	nt	-1.1%	nt
Cc1ccc(C(=O)N2CCc3ccccc32)o1	14.1µM*	-13.2%	-19.5%	?	-20.5%	-29.5%
O=C(c1ccc(N2CCC(NCCCn3ncc4ccccc43)CC2)cc1)N1CCc2ccccc2C1	nt	-17.8%	nt	nt	-25.4%	nt
CC(=O)c1sc(NC(=O)c2cccnc2Cl)nc1C	-13.0%	nt	29.7%	-17.1%	nt	-6.5%
Oc1ccc(/C=N/Nc2nc(-c3ccc(Cl)cc3)cc(C(F)(F)F)n2)cc1	1.1%	11.2µM*	-7.2%[11.6 µM]	4.1%	11.2µM*	-12.2%
COc1cccc(N/C=C/C(=O)c2ccc(Br)cc2)c1	nt	-19.1%	11.2%	9.5%	-23.5%	-4.1%
COc1cc(=O)n2c(c1C(=O)N(C)Cc1nccs1)CCN(Cc1c(F)ccc(F)c1F)CC2	nt	-2.1%	nt	nt	-8.2%	nt
COc1ccc(-n2sc3ccccc3c2=O)cc1	nt	?	-2.7%	-86.9%	-26.1%	11.2µM*
Nc1ccc2ccccc2c1N=Nc1ccccc1	nt	-9.1%	17.8µM*	?	?	-3.8%
